Source: the supplement of paper PMC7801607

Assays:
CHO = assay: % viability of CHO cells (MTT); higher = less toxic; conditions: 48 h
Summary of the method: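 Viability was given as a percentage of untreated cells and measured colorimetrically by the tetrazolium (MTT) assay. Before this, CHO cells at 10^6 cells/well in 200 µL attached overnight, then received fresh medium containing compound at 2 or 20 µM for 48 h.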

HepG2-A16-CD81 = assay: % inhibition of HepG2 viability (CellTiter-Glo); higher = more toxic; conditions: 5 µM
[1] = system: Plasmodium falciparum NF54 stage IV/V gametocytes; assay: % inhibition of gametocyte viability (PrestoBlue); higher = more inhibition; conditions: 48 h
Summary of the method: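 Values are percent inhibition of gametocyte viability, normalised to vehicle and kill controls in a single run. Stage IV/V NF54 gametocytes (2% gametocytaemia, 5% haematocrit, 100 µL/well) were held with compound at 1 or 5 µM for 48 h at 37 °C, stationary and hypoxic. Viability was read as 612 nm fluorescence on 70 µL of supernatant after a 2 h incubation with 10 µL PrestoBlue.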

[2] = system: Plasmodium falciparum NF54 asexual blood stage; assay: % inhibition of asexual blood stage proliferation (pLDH); higher = more inhibition; conditions: 72 h
Summary of the method: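 Using 96-well plates, the screen was run twice on separate occasions with Plasmodium falciparum NF54 ring-stage cultures at 1% haematocrit and 2% parasitaemia. Each culture was exposed to compound at 2 or 20 µM for 72 h at 37 °C under a gas mix of 4% CO2, 3% O2 and 93% N2. After incubation, the parasite lactate dehydrogenase assay was read colorimetrically at 620 nm. From this readout, percent inhibition of asexual proliferation was derived against control wells.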

[3] = system: Plasmodium falciparum NF54 stage IV/V gametocytes; assay: % inhibition of gametocyte viability (ATP bioluminescence); higher = more inhibition; conditions: 24 h
Summary of the method: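 Viability of stage IV/V NF54 gametocytes is given as percent inhibition, normalised to control wells in a single run. Gametocytes enriched on density gradients were seeded at 30,000 per well in 96-well plates with compound at 1 or 5 µM and held at 37 °C for 24 h. ATP was then read with the Promega BacTiter Glo bioluminescence system.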

[4] = system: Plasmodium falciparum NF54 stage IV/V gametocytes; assay: % inhibition of gametocyte viability (luciferase reporter); higher = more inhibition; conditions: 48 h
Summary of the method: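 Compound at 1 or 5 µM was added to stage IV/V NF54-Pfs16-GFP-Luc gametocytes (2% gametocytaemia, 2% haematocrit) and incubated stationary and hypoxic at 37 °C for 48 h. A GloMax-Multi+ reader measured luminescence over 10 s integration on 30 µL lysate plus 30 µL Promega luciferin substrate. Percent inhibition values were normalised to controls within a single run.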

[5] = system: Plasmodium berghei ANKA liver stage in HepG2-A16-CD81; assay: % inhibition of liver stage parasite viability (luciferase); higher = more inhibition; conditions: 5 µM; 48 h
Description: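 Single-concentration screen of the MMV Pandemic Response Box. P. falciparum NF54 asexual blood stages: pLDH assay, 72 h at 37 °C, 2 and 20 µM, n=2. Stage IV/V gametocytes (NF54): luciferase reporter (NF54-Pfs16-GFP-Luc, 48 h), ATP bioluminescence (24 h) and PrestoBlue (48 h) at 1 and 5 µM, n=1. P. berghei liver stage (luciferase in HepG2-A16-CD81, 48 h post infection) at 5 µM, n=4. All normalised to DMSO and kill controls as % inhibition.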
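For % inhibition of HepG2 viability (CellTiter-Glo) in this document: HepG2-A16-CD81 hepatoma cells plated as in the liver-stage assay but without sporozoites, with DMSO wells as negative and 25 µM puromycin as positive control.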

SMILES | % viability of CHO cells (CHO; 2 µM) | % viability of CHO cells (CHO; 20 µM) | % inhibition of HepG2 viability (HepG2-A16-CD81) | % inhibition of gametocyte viability ([1]; 1 µM) | % inhibition of gametocyte viability ([1]; 5 µM) | % inhibition of asexual blood stage proliferation ([2]; 2 µM) | % inhibition of asexual blood stage proliferation ([2]; 20 µM) | % inhibition of gametocyte viability ([3]; 1 µM) | % inhibition of gametocyte viability ([3]; 5 µM) | % inhibition of gametocyte viability ([4]; 1 µM) | % inhibition of gametocyte viability ([4]; 5 µM) | % inhibition of liver stage parasite viability [5]
Cc1ccccc1NC(=O)Nc1cccc([N+](=O)[O-])c1 | 121% | 111% | 8.58% | < 0% | 2.93% | 3.72% | 73.7% | 6.45% | < 0% | 3.59% | < 0% | 6.73%
CC1(C)C[C@H]1C(=O)N/C(=C\CCCCSC[C@@H](N)C(=O)O)C(=O)O | 229% | 49.5% | -5.39% | 25.1% | 25.8% | 20.8% | 20.1% | < 0% | < 0% | < 0% | < 0% | 12.4%
Nc1cc(N)c2nc(-c3ccccc3)c(Nc3ccc(F)cc3)nc2c1 | 97.5% | 88.4% | 12.8% | < 0% | < 0% | 91% | 92.4% | < 0% | 19.7% | < 0% | < 0% | 43.9%
Cc1cc(O)c2c(c1)C(=O)c1c(I)c(O)c(I)c(O)c1C2=O | 81.3% | 64.1% | 4.29% | < 0% | < 0% | 30.5% | 64.9% | < 0% | < 0% | < 0% | 6.19% | -49.9%
CC(C)Oc1ccc(-c2nc(-c3cccc4c3CC[C@@H]4NCCO)no2)cc1C#N | 113% | 117% | -1.14% | 16.7% | 7.83% | 78.4% | 87.9% | 14.3% | 84.7% | < 0% | < 0% | 21.6%
C=CCN(C(=O)OCc1ccc([N+](=O)[O-])cc1)C1CCN(CC[C@](C)(CN(C)S(=O)(=O)c2ccccc2)c2ccccc2)CC1 | 129% | 122% | -6.75% | 4.29% | 13.4% | 59.7% | 78.9% | < 0% | 32% | 2.56% | < 0% | 42.2%
Nc1nc(O)ncc1F | 118% | 21.7% | 0.135% | 3.77% | < 0% | -11% | -2.89% | < 0% | < 0% | < 0% | < 0% | 7.9%
O=c1nc(N2CCN(CC3CCCCC3)CC2)sc2c([N+](=O)[O-])cc(C(F)(F)F)cc12 | 95.8% | 112% | 7.83% | < 0% | 4.32% | 37% | 107% | < 0% | < 0% | 8.82% | < 0% | 33.1%
CCCC(=O)OCCc1ccccc1 | 114% | 99.3% | 0.113% | 10.7% | 4.24% | 8.06% | 16.5% | < 0% | < 0% | < 0% | 0.854% | -8.54%
